Measurements as given in PubChem BioAssay AID1159580 (chemical genetic matrix, 2015).
Values joined by “and” are separate entries in the source; they are usually repeats but may differ in a detail not shown here. Equal values may be shown once. The whole screen tested about 5,500 compounds, of which about 2,000 (36%) were called active. About 18% were inconclusive and are not listed. Rule as the data show it: active = normalized growth mostly below about 0.91 (no sharp cut-off); inconclusive = no clear call, values can overlap the other calls; inactive = mostly above about 0.92. Some of the results follow.

Assay: chemical genetic growth profiling, strain panel (AID 1159580);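 also: tested at 20 µM; growth read once vehicle control cultures reached saturation at 30 °C; 1 = growth at the plate median or of vehicle wells; lower values mean less growth of the strain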
Settings: S. cerevisiae deletion strains, growth OD

Measured: normalized growth

NC(=O)c1ncn([C@@H]2O[C@H](CO)[C@@H](O)[C@H]2O)n1
inactive: locus YAL013W, strain DEP1, hits give low values 1 | locus YAL021C, strain ccr4, hits give low values 1.02 | locus YAL026C, strain drs2, hits give low values 0.995 | locus YAL030W, strain snc1, hits give low values 0.998 | locus YBL061C, strain skt5, hits give low values 0.975 | locus YBR009C, strain hhf1, hits give low values 0.992 | locus YBR021W, strain FUR4, hits give low values 0.965 | locus YBR023C, strain chs3, hits give low values 0.981 | locus YBR171W, strain sec66, hits give low values 0.993 | locus YBR229C, strain ROT2, hits give low values 0.993 | locus YBR231C, strain swc5, hits give low values 0.997 | locus YBR279W, strain paf1, hits give low values 0.978 | locus YCL011C, strain gbp2, hits give low values 0.981 | locus YCL016C, strain dcc1, hits give low values 0.979 | locus YCL029C, strain bik1, hits give low values 0.981 | locus YCL061C, strain MRC1, hits give low values 0.983 | locus YCL069W, strain vba3, hits give low values 0.996 | locus YCR088W, strain abp1, hits give low values 0.994 | locus YDL005C, strain med2, hits give low values 0.982 | locus YDL035C, strain GPR1, hits give low values 1.02 | locus YDL040C, strain nat1, hits give low values 0.978 | locus YDL074C, strain BRE1, hits give low values 1.04 | locus YDL101C, strain DUN1, hits give low values 0.998 | locus YDL134C, strain PPH21, hits give low values 1 | locus YDL185W, strain tfp1, hits give low values 0.978 | locus YDL192W, strain arf1, hits give low values 0.98 | locus YDR001C, strain nth1, hits give low values 0.996 | locus YDR069C, strain doa4, hits give low values 0.989 | locus YDR101C, strain arx1, hits give low values 0.993 | locus YDR137W, strain rgp1, hits give low values 0.97 | locus YDR150W, strain NUM1, hits give low values 0.988 | locus YDR159W, strain sac3, hits give low values 0.978 | locus YDR162C, strain NBP2, hits give low values 0.968 | locus YDR195W, strain ref2 0.979 | locus YDR297W, strain sur2, hits give low values 0.99 | locus YDR318W, strain mcm21, hits give low values 0.995 | locus YDR334W, strain swr1, hits give low values 0.99 | locus YDR335W, strain msn5, hits give low values 0.991 | locus YDR388W, hits give low values 0.995 | locus YDR392W, strain spt3, hits give low values 0.995 | locus YDR502C, strain sam2, hits give low values 0.992 | locus YEL003W, strain gim4, hits give low values 0.999 | locus YEL037C, strain rad23, hits give low values 0.993 | locus YEL061C, strain CIN8 (second series), hits give low values 0.994 | locus YEL061C, strain CIN8, hits give low values 0.999 | locus YER015W, strain faa2, hits give low values 0.988 | locus YER016W, strain bim1, hits give low values 0.988 | locus YER110C, hits give low values 0.989 | locus YER111C, strain swi4, hits give low values 0.996 | locus YER155C, strain BEM2 (second series), hits give low values 0.989 | locus YER155C, strain BEM2, hits give low values 0.995 | locus YER167W, strain BCK2, hits give low values 1.01 | locus YFR010W, strain ubp6, hits give low values 0.999 | locus YGL078C, strain dbp3, hits give low values 0.985 | locus YGL086W, strain mad1, hits give low values 0.997 | locus YGL167C, strain pmr1, hits give low values 0.983 | locus YGL173C, strain kem1, hits give low values 0.974 | locus YGL227W, strain vid30, hits give low values 0.986 | locus YGL240W, strain doc1, hits give low values 0.984 | locus YGL248W, strain PDE1, hits give low values 0.996 | locus YGL253W, strain hxk2, hits give low values 0.982 | locus YGR078C, strain PAC10, hits give low values 1.02 | locus YGR135W, strain pre9, hits give low values 0.979 | locus YGR229C, strain SMI1, hits give low values 1.01 | locus YGR252W, strain gcn5, hits give low values 0.993 | locus YHR013C, strain ard1, hits give low values 0.953 | locus YHR027C, strain rpn1, hits give low values 0.974 | locus YHR030C, strain SLT2, hits give low values 0.999 and 0.988 | locus YHR079C, strain IRE1 (second series), hits give low values 1 | locus YHR079C, strain IRE1, hits give low values 0.98 | locus YHR094C, strain hxt1, hits give low values 0.981 | locus YHR129C, strain ARP1, hits give low values 1.01 | locus YHR142W, strain chs7, hits give low values 0.999 | locus YHR200W, strain rpn10, hits give low values 0.993 | locus YIL066C, strain RNR3, hits give low values 0.995 | locus YIL073C, strain SPO22, hits give low values 0.946 | locus YIL125W, strain kgd1, hits give low values 0.997 | locus YIR030C, strain dcg1, hits give low values 0.99 | locus YJL092W, strain hpr5, hits give low values 0.992 | locus YJL095W, strain BCK1 (second series), hits give low values 0.987 | locus YJL095W, strain BCK1, hits give low values 1.02 and 0.977 | locus YJL115W, strain asf1, hits give low values 0.994 | locus YJL129C, strain trk1, hits give low values 0.995 | locus YJL134W, strain LCB3, hits give low values 1 | locus YJL154C, strain vps35, hits give low values 1.01 | locus YJL164C, strain tpk1, hits give low values 0.978 | locus YJL166W, strain qcr8, hits give low values 0.988 | locus YJL168C, strain set2, hits give low values 1 | locus YJL187C, strain SWE1 (second series), hits give low values 0.983 | locus YJL187C, strain SWE1, hits give low values 0.986 | locus YJR043C, strain POL32, hits give low values 0.977 | locus YJR066W, strain TOR1, hits give low values 0.959
